# aSyn UTR act: Activators via SNCA 5'UTR binding, MLPCN | activity score, % (tested at 7.5 µM), hits read low | 300,000 tested, 7.1% active | alpha-synuclein 5'UTR reporter, activators screen; in the data active = activity score below about -60%
# Numbers without * were called inactive. Not all results are given here.
SMILES,aSyn UTR act
Cc1ccc(N2C(=O)c3cccc4c(N)ccc(c34)C2=O)c2cccnc12,100
COc1ccc(Nc2ncnc3sc(C)cc23)c(OC)c1,-82*
O=[N+]([O-])c1cc(-c2ccc(/C=N/c3nc4ccccn4c3-c3ccco3)o2)ccc1Cl,-74*
COc1ccc(C(=O)/C=C/c2cc(C(=O)O)cc3c2OCOC3)c(O)c1,-75*
N/C(=N\OC(=O)c1cccs1)c1cccc([N+](=O)[O-])c1,-130*
Nc1ccc2oc(-c3ccccn3)nc2c1,-133*
O=C1c2ccccc2NC(c2ccc(O)cc2)N1c1ccccc1 (stereo not drawn),-64*
CCOc1ccc(-c2cc(CCCC(=O)NCCc3ccccc3)no2)cc1,62
CSc1ccccc1C(=O)Nc1ccc2c(c1)OCCO2,-65*
c1ccc(N/N=C2\CCCc3ccccc32)nc1,-75*
O=C(NC1CCOC1)c1cc(COc2cccc(C(F)(F)F)c2)on1 (stereo not drawn),-67*
CCOc1ccc(-c2cc(C(=O)N3CCC(C)CC3)c3ccccc3n2)cc1,-128*
CCN(CC)S(=O)(=O)c1ccc(N=Nc2cc(C)cc(Br)c2O)cc1,-76*
O=C(NC(=S)Nc1ncccn1)c1ccc(Cl)cc1Cl,-165*
Cc1cc(C)c(C#N)c(SCc2cn3c(C)cccc3n2)n1,-104*
COC(=O)C1(Cc2cc(-c3ccccc3)no2)CCN(C(=O)OC(C)(C)C)CC1,-82*
CCOC(=O)C(=Cc1ccc(-c2ccsc2C(=O)OC)o1)C(=O)OCC,-88*
Fc1cccc(Cl)c1Cn1nnc(-c2ccc3c(c2)OCO3)n1,-97*
CCCc1nnc(NC(=O)Nc2ccccc2OC)s1,-92*
O=[N+]([O-])c1cc(Br)cc(C=Nc2ccc3c(c2)OCO3)c1O,-89*
Cc1ccc(OC(=O)COc2ccccc2C)c(-n2nc3ccccc3n2)c1,-233*
CC(=O)NCCc1nc2cc(NC(=O)c3ccc(F)cc3)ccc2n1C,-111*
COc1ccc(CC(=O)Nc2ccc(-c3cn4ccccc4n3)cc2)cc1OC,-86*
Nc1nc(N)c2cc(Sc3ccc4ccccc4c3)ccc2n1,96
CCCn1nnc(NC(=O)c2cc3ccccc3o2)n1,-156*
SMILES,aSyn UTR act
CC(/C=N/NC(=O)c1sc(N)nc1C)=C\c1ccccc1,-116*
C#CCOCCOCCOCCNc1nc(N2CCN(C(=O)CCCCCCCCCCNC(=O)Cn3cc(C[C@@H](C)O)nn3)CC2)nc(N2CCN(C(=O)CCCCCCCCCCNC(=O)[C@H](CCCN=C(N)N)n3cc(C[C@@H](C)CC)nn3)CC2)n1,-85*
Cc1ccsc1/C=N/NC(=O)Nc1ccccc1,-162*
CCOC(=O)c1sc(NC(=O)c2ccc(Cl)s2)cc1C,-196*
O=C(COc1ccccc1[N+](=O)[O-])Nc1ccc2c(c1)OCO2,-133*
COc1ccc(NC(=S)N/C(=N/S(=O)(=O)c2ccc(C)cc2)c2ccccc2)cc1,-146*
Cc1ccc(/C(N)=N/OC(=O)C23CC4CC(CC(C4)C2)C3)cc1,-185*
Cc1ccc(NC(=O)c2ccc3nc[nH]c3c2)cc1C,-170*
COc1ccc(C(=O)Nc2cc(OC)cc(OC)c2)cc1,-62*
CC(C)C1CC(=O)NC(SCC(=O)Nc2ccc(Br)cc2)=C1C#N (stereo not drawn),-74*
Nc1ccc2nc(-c3ccccc3)[nH]c2c1,-126*
CCOC(=O)CSC1=C(C#N)C(c2ccc(C)o2)CC(=O)N1 (stereo not drawn),78
COc1ccccc1NC(=O)N(Cc1ccco1)Cc1cc2ccc(C)c(C)c2[nH]c1=O,51
COc1ccc2nc(/N=C/c3c(C)[nH]n(-c4ccc(C)cc4)c3=O)sc2c1,-73*
C/C(=N\NC(=O)c1c([N+](=O)[O-])c(C)nn1C)c1ccc(NC(=O)c2ccc(C)o2)cc1,-104*
O=C(Nc1ccccc1F)c1cc(Cl)sc1Cl,-62*
OCCOCCNc1ncnc2c1cnn2-c1ccccc1,-137*
CCOc1ccc(Nc2nc3ccccc3n2C)cc1,-163*
Cc1cccc(N=C2NN=C(c3c(C)[nH]c4ccccc34)CS2)c1,-90*
CC(C)Oc1ccc(C2c3c(oc4ccccc4c3=O)C(=O)N2CCCN2CCOCC2)cc1 (stereo not drawn),-76*
Cc1ccccc1/C=N/N1CCN(c2ccccc2)CC1,-131*
Oc1ccc(-c2nccc(-c3ccccn3)n2)cc1,-188*
CC(C)Oc1ccc(C(=O)Nc2nc3ccccc3[nH]2)cc1,81
O=C(COc1ccccc1N1C(=O)c2ccccc2C1=O)c1ccc(Cl)cc1,-87*
COc1cc2ccccc2cc1C(=O)Nc1ccc(C)cn1,-87*
SMILES,aSyn UTR act
Cc1ccc2nc(-c3ccc(NS(=O)(=O)c4ccc(F)cc4)cc3)sc2c1,-134*
COc1ccc(NC(=O)O/N=C/c2ccccc2)cc1,-140*
COc1cccc(/C=N/NC(=S)Nc2cccc(C(=O)O)c2)c1O,55
O=C(c1ccc(Cl)cc1)c1cc([N+](=O)[O-])ccc1N1CCOCC1,118
CCOc1ccc(-c2cn(-c3ccc(OC)cc3)c(SC)n2)cc1,-147*
Fc1c(F)c(C(F)(F)F)c(F)c(F)c1N/N=C\c1cccs1,-73*
CCn1c(=O)c(C(=O)Nc2ccccc2C)c(O)c2ccccc21,-81*
O=C(Cc1cccs1)Nc1nc2c(s1)CCCC2,-97*
O=C(NCc1ccc(F)cc1)c1cnn2ccccc12,-87*
O=C(CSc1nnc(-c2cccnc2)o1)Nc1cccc(F)c1,-86*
CCN1C(=S)SC(=O)C1=C1C=C(C)OC(C)=C1,-97*
Cc1ccc(Nc2ccc(S(=O)(=O)N3CCOCC3)cc2[N+](=O)[O-])c(C)c1,-62*
O=c1oc(Nc2ccccc2Cl)nc2ccccc12,-91*
N=c1c2c(-c3ccccc3)c(-c3ccccc3)n(Cc3ccccc3)c2ncn1CCO,61
O=C(Nc1ccccc1N1CCCC1)c1ccc([N+](=O)[O-])o1,-112*
CC(C)c1cc2c(c(O)c1O)[C@@]13CCCC(C)(C)C1CC2OC3=O (stereo partly drawn),-126*
CC(C)(C)NC(=S)Nc1ccc(Nc2ccccc2)cc1,-115*
CN1CCN(S(=O)(=O)c2ccc(Br)c3nsnc23)CC1,-70*
CC(C)(C)OC(=O)N/N=C\c1ccc[nH]1,-77*
COC(=O)c1ccc(NC(=O)c2ccc3nc(C)sc3c2)cc1,-180*
Fc1ccc(N/N=C/c2cccnc2)c(F)c1,-114*
COC(=O)N1CCc2c(sc(NC(=O)C3=COCCO3)c2C#N)C1,-126*
Cc1cccc(NC(=O)CNc2cc(C)ccc2C)c1,-68*
O=C(CN1C(=O)NC2(CCCCCC2)C1=O)c1ccc2c(c1)OCCO2,-154*
O=C(/C=C/c1ccccc1Cl)NNC(=O)c1cccs1,-83*
SMILES,aSyn UTR act
Cc1cnc(NCCc2ccccc2)s1,-63*
COc1ccc(Cl)cc1NC(=O)C1COc2ccccc2O1 (stereo not drawn),-65*
C#CCOc1ccc(/C=C2\SC(=S)N(Cc3cccnc3)C2=O)cc1,-82*
O=C(Nc1nc2ccccc2[nH]1)c1ccccc1O,-74*
O=C(Nc1nc2ccsc2c(=O)s1)c1ccc(F)cc1Cl,-117*
O=c1cc(Cl)[nH]c(=O)n1CCNc1ncc(C(F)(F)F)cc1Cl,-106*
O=C(CN1CCN(Cc2ccccc2)CC1)N/N=C\C=C/c1ccco1,-71*
C=C(C)CNC(=S)Nc1nc2c(cc1C(=O)OCC)CCCC2,-105*
Cc1cc(C)c2c(N)c(C(=O)Nc3ccccc3Cl)sc2n1,-105*
O=C(N/N=C\C=C\c1ccc([N+](=O)[O-])o1)c1cccs1,-63*
COc1ccc(N(Cc2cc3cc(OC)ccc3[nH]c2=O)S(=O)(=O)c2ccc(NC(C)=O)cc2)cc1,93
Cc1ccc(-c2nnc(SCc3ccccc3F)o2)cc1,-81*
CCCC/C=C1\CCc2c([nH]c3ccccc23)C1=O,-75*
O=C(Nc1nc(-c2ccccc2)cs1)c1ccccc1F,-135*

# Screening data as filed in PubChem BioAssay.
